# miR-21 reporter = qHTS Assay for Modulators of miRNAs and/orActivators of miR-21; HeLa miR-21 FLuc reporter, luciferase, 48 h; Potency, µM (titrated, usually from 38.3 µM), without a hit: at the top dose activity change, positive = activation, usual class: activators; 340,000 tested, under 10 active;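 note: % of control where 0% means no effect; miR-21 action dims this reporter so a rising signal means less miR-21 action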
#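 Luminescence from a firefly luciferase reporter carrying a miR-21 binding site downstream, stably expressed under a CMV promoter in HeLa cells that make miR-21 endogenously, reports miRNA modulation after 48 h compound exposure up to approximately 40uM final.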
# A549 tox = Nrf2 qHTS screen for inhibitors: counterscreen for cytotoxicity; A549 ARE-Fluc cells, CellTiter-Fluor viability, 18-24 h; hit rate 0.16% among 390,000; AID 504648, 2011; Potency, µM (series often up to 46 µM), without a hit: at the highest dose activity change, negative = cytotoxicity, usual class: inhibitors; note: potency is the fitted concentration of half-maximal effect; % is set by controls: 0 for no effect and ±100 for the full control effect
#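 Cytotoxicity counterscreen: CellTiter-Fluor fluorescence was measured in A549 ARE_Fluc cells after 18-24 h of compound exposure in a concentration series. The subsequent BugLite luminescent read reports ARE-luciferase activity.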
# Nrf2 block = Nrf2 qHTS screen for inhibitors | A549 ARE-Fluc reporter, luciferase luminescence, 18-24 h | Potency, µM (highest dose often 46 µM), for inactives: at the top dose activity change, negative = inhibition, most hits filed as inhibitors | AID 504444, 2011 | hit rate 2.1% among 360,000; note: potency is the fitted concentration of half-maximal effect; % is set by controls: 0 for no effect and ±100 for the full control effect; nearly all actives have a fitted effect of over 60% in size
#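 Concentration-response testing used A549 ARE_Fluc cells at 5000 cells/well. Following an 18-24 h compound incubation, viability was read by fluorescence (Ex 405/Em 525) and luciferase output by luminescence.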
# PI4K2A inh = qHTS for small molecular inhibitors of PI4K2A. Phosphatidylinositol 4-kinase type 2-alpha (Homo sapiens), Q9BTU6. purified PI4K2A, ADP-Glo luminescence, 1 h; hits give low values. activity change, negative = inhibition, % at 76.9 µM. hit rate 0.13% among 420,000; in the data active = activity change below about -50%; inconclusive = mostly about -30% to -49%;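 note: -100% = wells without enzyme as full effect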
# Target sequence (Q9BTU6 whole entry, looked up): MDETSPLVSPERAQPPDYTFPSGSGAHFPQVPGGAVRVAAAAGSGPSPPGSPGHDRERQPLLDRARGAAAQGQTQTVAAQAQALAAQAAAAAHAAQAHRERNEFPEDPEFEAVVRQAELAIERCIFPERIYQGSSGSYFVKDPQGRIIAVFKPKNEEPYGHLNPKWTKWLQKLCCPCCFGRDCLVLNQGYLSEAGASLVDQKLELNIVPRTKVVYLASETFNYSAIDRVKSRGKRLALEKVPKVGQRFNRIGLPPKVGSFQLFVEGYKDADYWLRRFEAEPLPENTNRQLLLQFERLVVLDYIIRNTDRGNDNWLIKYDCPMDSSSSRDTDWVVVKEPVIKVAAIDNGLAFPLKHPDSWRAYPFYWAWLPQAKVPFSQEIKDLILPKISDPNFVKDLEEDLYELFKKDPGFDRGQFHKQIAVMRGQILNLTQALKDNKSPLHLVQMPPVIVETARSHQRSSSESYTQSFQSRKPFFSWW
#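 ADP-Glo luminescence measured ADP generated by PI4K2A enzyme (4 ug/mL before mixing) with 1.2 mM PI substrate (pre-mix) and 300 microM ATP (pre-mix). Tris pH7.5 buffer with MgCl2, Triton X-100; 1 h reaction at ambient temperature.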
# Nrf2 ARE act = qHTS of Nrf2 Activators | hit rate 0.31% among 410,000 | AREc32 ARE-luciferase reporter (MCF7-derived line), luminescence, 24 h | Potency, µM (top dose mostly 46.1 µM), without a hit: top-dose activation, most hits filed as activators; note: potency is the fitted concentration of half-maximal effect; % of control where 0% means no effect; nearly all actives have a fitted effect of over 65% in size
#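 Each well held 1000 AREc32 cells, which were incubated with compound for 24 hr at 37 deg C after overnight attachment, and ARE reporter activity was quantified by firefly luciferase luminescence.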
# GALK inhibitor = qHTS Assay for Inhibitors of Human Galactokinase (GALK). P51570. Purified GALK, Kinase-Glo residual ATP luminescence. Potency, µM (titrated, usually from 57.5 µM), inactives show at the highest dose activity change, negative = inhibition, actives largely listed as inhibitors. hit rate 0.007% among 270,000; note: potency is the fitted concentration of half-maximal effect; % is set by controls: 0 for no effect and ±100 for the full control effect
#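 ATP-depletion format; final 35 uM ATP, 100 uM D-galactose, 5 nM enzyme; pH 8.0 HEPES/Mg2+ buffer; 60 min RT; luminescence read 10 min after detection reagent.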
# Numbers without * were called inactive; ? = inconclusive; . = no result shown; [ ] = another dose, or the depositor's remark. Most compounds without a hit are left out; they make up all but 2.2% or so of the library. Unless noted, calls come from the whole dose curve; as a rule, active = well fitted curve in the direction sought with a large enough effect; inconclusive = small, poorly fitted or top-dose-only effect, or another doubt; inactive = no such curve, though single readings can be large; an effect the other way counts as inactive or inconclusive.
SMILES,miR-21 reporter,A549 tox,Nrf2 block,PI4K2A inh,Nrf2 ARE act,GALK inhibitor
CC1(C)CC(=O)C2=C(C1)N=C1c3ccccc3C(=O)C1C2c1ccc(Cl)cc1 (stereo not drawn),21%,26µM*,26µM*,-3,0%,-1%
COC(=O)c1cc(F)c(S(=O)(=O)N2CCN(S(=O)(=O)c3ccc4c(c3)OCCO4)CC2)cc1F,.,-4%,1%,.,.,.
Cc1ccc(NC(=O)c2cc(CC(C)C)nc3ccccc23)cc1,0%,4%,5.8µM*,4,-2%,2%
C[n+]1c2n(c3ccccc31)N=C(c1cc(C(C)(C)C)c(O)c(C(C)(C)C)c1)CS2,?,?,18µM*,-2,-2%,8%
O=C1CCC[C@H]2C[C@H](NCc3ccc(Cl)c(Cl)c3)CC[C@]23CCCN13,.,.,.,-1,.,.
COc1ccc(/C=C/c2cc(C(=O)O)c3ccccc3n2)cc1,?,0%,6.5µM*,7,-2%,.
O=C(NC1CCCC1)c1ccc(CSc2nc3ccncc3n2Cc2ccc(F)cc2)cc1,-5%,1%,?,1,4%,.
Cn1c(SCCc2ccccc2)nnc1-c1ccco1,.,.,.,-9,.,.
COc1ccc(-c2nc3c(c(=O)[nH]c(=O)n3Cc3ccccc3)n2C)cc1,0%,17%,14%,1,0%,-2%
Cc1ccc(Sc2ccc([N+](=O)[O-])cc2[N+](=O)[O-])nc1,16%,-12%,2%,13,16µM*,2%
COCCOC(=O)N(C)C[C@@H]1OCCCC[C@H](C)Oc2ccc(NC(=O)Nc3ccccc3)cc2C(=O)N([C@@H](C)CO)C[C@H]1C,.,.,.,0,.,.
O=C(c1ccco1)N1CCN(Cc2ccc(Cl)cc2)CC1,-4%,4%,.,-65*,0%,-3%
C=CCN1C(=O)[C@H](CC(=O)NCc2ccc(OC)c(OC)c2)[C@@]2(C(=O)OCC)CCCC=C12,.,.,.,0,.,.
CN(Cc1cccc(F)c1)C(=O)c1ccc(S(=O)(=O)N2CCCCCC2)cc1,.,-16%,23µM*,-8,4%,.
Cc1ccc2nc(-c3ccc(NC(=O)CSc4nnc(-c5cc(C)[nH]n5)n4N)cc3)sc2c1,.,.,.,5,.,.
O=C1Nc2ccccc2Oc2cc([N+](=O)[O-])cc(Oc3ccccc3)c21,-8%,0%,?,-8,8%,.
O=C(Nc1ccccc1)c1ccccc1NS(=O)(=O)c1ccc(Cl)s1,?,?,18µM*,3,2%,-5%
Clc1nnc(N/N=C/c2ccccc2)c2ccccc12,-46%,0%,?,0,?,4%
C=CCNc1nc2c(c(=O)n(C)c(=O)n2C)n1Cc1ccc(F)cc1,17%,0%,8.2µM*,-5,-1%,2%
COc1ccc(-c2nc(-c3ccc4c(c3)OCO4)[nH]c2-c2ccc(OC)cc2)cc1,13%,?,26µM*,2,1%,5%
CCNC(=S)N/N=C/c1cc(C)ccc1C,-7%,4%,1%,2,12%,0%
COc1cc(/C=C(\C#N)c2ccccn2)cc(OC)c1O,21%,8%,2%,2,13µM*,-2%
O=c1cc(C(F)(F)F)[nH]c2ccc(C(F)(F)F)cc12,29%,?,21µM*,-8,8%,-2%
O=c1[nH]c(CN2CCN(S(=O)(=O)/C=C/c3ccccc3)CC2)nc2ccccc12,-1%,-4%,?,0,-1%,3%
Nc1c(Cl)ncnc1N/N=C/c1ccc2ccccc2n1,-33%,?,13µM*,2,?,1%
SMILES,miR-21 reporter,A549 tox,Nrf2 block,PI4K2A inh,Nrf2 ARE act,GALK inhibitor
Cn1c(=O)c2c(nc(NCCc3ccccc3)n2Cc2ccc(F)cc2)n(C)c1=O,18%,1%,?,-7,0%,0%
O=C(c1ccccc1O)N(Cc1ccco1)Cc1cccs1,.,4%,?,.,.,.
O=C(NCCOc1ccccc1F)c1cccc(S(=O)(=O)N2CCN(c3ccccc3)CC2)c1,.,-7%,4.6µM*,5,2%,.
COc1ccc(OC)c(CCNC(=O)c2cnn(-c3ccc(C)cc3C)c2C2CCN(C(=O)OC(C)(C)C)CC2)c1,25%,-29%,18µM*,-1,0%,.
N#Cc1ccc(CN2CCN(C(=O)c3ccc(S(=O)(=O)NCc4ccco4)cc3)CC2)cc1,.,?,8.2µM*,-3,11%,.
S=C(Nc1ccccc1Cl)N(Cc1ccccc1)Cc1ccccn1,2%,-10%,21µM*,-2,0%,-1%
COc1cccc(/C=N/n2c(N)c(S(=O)(=O)c3cccs3)c3nc4ccccc4nc32)c1,-1%,-2%,?,1,0%,0%
COc1ccc(S[C@]2(C(=O)N3CCOCC3)CC(=O)N(c3ccc(OC)cc3)[C@@H]2c2ccc(OC)cc2)cc1,.,.,.,-4,.,.
Cc1ccc(/C=C/C(=O)N2CCc3ccccc32)o1,-63%,0%,?,-17,11µM*,1%
O=C(CSc1nc2ccccc2c2nc3ccccc3n12)NCc1ccco1,-22%,-9%,-4%,-53*,?,0%
O=C1CCC[C@H]2Cc3nc4cccc(Cl)c4cc3C[C@]23CCCN13,.,.,.,1,.,.
N#C/C(=C/c1ccc(Sc2nc3ccccc3[nH]2)o1)c1ccccc1F,13%,?,?,1,16%,-2%
O=C(CSc1nc(=O)n(CCN2CCOCC2)c2c1CCC2)Nc1ccc(OC(F)(F)F)cc1,.,-1%,18µM*,-2,2%,.
Cn1ncc2ccc(-c3ccc4ncnc(NCc5cccs5)c4c3)cc21,.,-2%,-10%,.,.,.
CC(C)CCCCCCCCCCCCC(=O)NCC(=O)NC1C(C)OC(Nc2ncnc3nc[nH]c23)C(O)C1O (stereo not drawn),.,?,0.037µM*,-3,-2%,.
N#C/C(=C/c1ccc(Sc2nc3ccccc3[nH]2)o1)c1cccc(F)c1,13%,26µM*,21µM*,4,18%,1%
CCn1c(N2CCN(S(=O)(=O)c3ccccc3C(F)(F)F)CC2)nc2ccccc21,25%,-13%,21µM*,8,3%,2%

# Source: PubChem (National Center for Advancing Translational Sciences (NCATS))
